Reference: PubChem BioAssay
Several values for one entry are separate records, joined by “and”; a condition that tells them apart may be missing. Equal entries are not always repeated. The list shows a part of the results. Results filed as inconclusive are left out. Activity calls are given as the source filed them.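 The calls were made as follows, unless noted: active = inhibition at or above 50% relative to wild type and mutant plate controls; inactive = inhibition below 50%.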

How the values were obtained:
[1] = inhibitors of TNFa-induced NFkB p65 translocation, primary screen, imaging, HUVEC, MLSMR starter and 10KST1 sets (AID 438;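 active = inhibition above 20% together with a positive visual image hit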;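 also: compound added about 3h40 before a 20 min TNFalpha stimulation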;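 as to inhibition: signal is the nuclear over cytoplasmic p65 intensity ratio per well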); settings: HUVEC TNFa-induced p65 nuclear translocation; cell count: measured here: nuclei count (cytotoxicity indicator), at 2.08 µM unless noted; inhibition: at 2 µM, stronger effect = higher value unless noted
[2] = reduction of polyQ htt aggregates in cells – imaging, exon1htt(103Q)mCFP cells, high-content imaging, primary screen (AID 483;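 active = visual image review flags a hit and inhibition of aggregation exceeds 20%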;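 also: compound exposure lasted 3 days before fixation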;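 as to nuclei count: percent of the per-plate median nuclei count of sample wells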); settings: exon1htt(103Q)mCFP cell line, aggregate imaging, at 2 µM; inhibition of aggregation: stronger effect = higher value; nuclei count: measured here: cell count, toxicity
[3] = endothelial E-selectin expression blockers – imaging, HUVEC, immunofluorescence, MLSMR starter and 10KST1 sets, primary screen (AID 487;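 active = visually confirmed hit in the image check and inhibition above 20%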;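 as to inhibition: signal is fraction of cell area covered by stained E-selectin grains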;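 as to nuclei count: 100% = median nuclei count of all wells on the same plate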); settings: HUVEC TNFalpha-induced E-selectin immunofluorescence imaging, at 2 µM; inhibition: stronger effect = higher value; nuclei count: measured here: cell number, toxicity
[4] = Primary imaging screen for DUSP6 inhibitors that restore phospho-Erk in transfected HeLa cells, chemical complementation (AID 609;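 active = compounds giving at least 50% inhibition in the cell-based MKP-3 phosphatase rescue imaging test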;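 as to inhibition: phospho-Erk level distribution per well compared with pooled transfected vehicle control wells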); settings: HeLa MKP-3 transfected, phospho-Erk imaging KS statistic, at 10 µM
[5] = target: Dual specificity protein phosphatase 6 (Homo sapiens) (UniProt Q16828); experiment: as above; settings: HeLa MKP-3 transfected, phospho-Erk imaging KS statistic, at 10 µM, stronger effect = higher value
[6] = target: Voltage-gated potassium channel subunit beta-2 (Rattus norvegicus) (UniProt P62483); experiment: inhibitors of rat Kvbeta2 reductase activity – biochemical, NADPH fluorescence, primary screen (AID 622;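 active = fluorescence slope higher than the sample average by over 3 SD, cut at about -0.22 in these data, passing the limit was not always enough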;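 also: slope of raw intensity against log time taken from 70 to 1610 s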); settings: recombinant KvBeta, 4-cyanobenzaldehyde reduction, at 10 µM, stronger effect = higher value
[7] = target: Voltage-gated potassium channel subunit beta-2 (Rattus norvegicus) (UniProt P62483); experiment: enhancers of rat Kvbeta2 NADPH turnover – biochemical, NADPH fluorescence, primary screen (AID 623;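 active = NADPH fluorescence slope more negative than the mean of all samples by about 3 SD, 99.7% confidence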;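 also: fluorescence intensity change per second fitted from 20 to 320 s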); settings: Recombinant KvBeta, NADPH fluorescence decrease slope, 10 min; at 10 µM; stronger effect = lower value
[8] = target: Alpha-2C adrenergic receptor (Homo sapiens) (UniProt P18825); experiment: compounds altering alpha2C-coupled GIRK flux – cell-based, HEK293 alpha2C/GIRK1/2, thallium flux, primary screen (AID 624;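 active = fluorescence slope after compound addition differing from the mean of all screened samples at 99.7% confidence, in either direction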;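 also: slope of fluorescence ratio to pre-addition baseline per second over 15 to 24 s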); settings: thallium flux BTC fluorescence, at 10 µM, actives lie on both sides
[9] = inhibitors of larval lipid processing in zebrafish, primary screen, whole organism, PED6 fluorescence, gall bladder and intestine (AID 686;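 active = a full or partial loss of lipid-probe fluorescence in the fish gall bladder, intestine or both, judged by eye; inactive = no fluorescence loss, or compound toxic to the fish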;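 also: larvae 5 to 7 days old with five fish per well; signal comes from phospholipase A2 cleavage of quenched PED6 carried via bile; overnight exposure to compound and PED6 before scoring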); settings: Zebrafish larvae PED6 lipid processing, fluorescence scoring
[10] = loss of swimming-algae plug formation – whole organism, Chlamydomonas reinhardtii, WT vs cilia-less mutant, absorbance, 96-well, primary screen (AID 463189); settings: Chlamydomonas reinhardtii gravitaxis, OD600 absorbance, 2 days; at 10 µM; stronger effect = higher value;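 also: 0% = wild type cc124 cells in DMSO and 100% = ciliumless bld1 mutant cells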
[11] = blockers of RIG-like receptor reporter activation – cell-based, Sendai virus stimulus, luciferase, 10K MLSCN set, TLR/RLR signaling modifier project, primary screen (AID 602276;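 active = inhibition at or above 50% at 10 µM; inactive = inhibition below 50%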;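 also: firefly luciferase from ISG56 promoter only with Renilla not read in this screen; 0% = Sendai virus plus DMSO and 100% = medium plus DMSO without virus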); settings: HEK293 RL24 IRF3 luciferase reporter, at 10 µM, stronger effect = higher value
[12] = TLR3 IRF3 reporter activation blockers – cell-based, poly I:C stimulus, luciferase, 10K MLSCN set, primary screen (AID 602277;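 active = inhibition of the reporter signal at or above 50%; inactive = inhibition below 50%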); settings: HEK293-TLR3 RL24 IRF3 luciferase reporter, at 10 µM, stronger effect = higher value
[13] = target: Muscarinic acetylcholine receptor M4 (Homo sapiens) (UniProt P08173); experiment: M4-linked GIRK flux change, two-sided – cell-based, HEK293 M4/GIRK, thallium flux, BTC-AM, M4 allosteric agonist project, primary screen (AID 625;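 active = fluorescence slope after compound addition differing from the mean of all tested samples at 99.7% confidence, mostly higher but some lower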;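 also: thallium influx through GIRK channels coupled to M4 in HEK293 cells with BTC-AM dye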); settings: at 10 µM, actives lie on both sides
[14] = target: Solute carrier family 12 member 5 (Homo sapiens) (UniProt Q9H2X9); experiment: retest of KCC2 transport modulators without sodium – cell-based, HEK293 KCC2, thallium flux, secondary assay, confirmation (AID 1713;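 active = thallium flux slope above the same plate's solvent-only control mean plus 3 SD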); settings: FluoZin2 fluorescence, at 10 µM, stronger effect = higher value
[15] = target: Solute carrier family 12 member 5 (Homo sapiens) (UniProt Q9H2X9); experiment: retest of KCC2 transport modulation, ouabain-free – cell-based, HEK293 KCC2, thallium flux, FluoZin2, secondary assay 2, confirmation (AID 1715;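 active = thallium flux slope more than 3 SD above or below the plate's solvent-only control mean, mostly below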;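 also: raw slope with 0.1% DMSO as baseline and bumetanide as block control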); settings: HEK293-KCC2, thallium flux FluoZin2 fluorescence; at 10 µM; actives lie on both sides
[16] = compound effects on native HEK Tl+ uptake – HEK cells, counterscreen 1, counter-screen for KCC2 modulator project, confirmation (AID 1716;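 active = thallium flux rate significantly above the same plate's solvent-only control wells, beyond their mean plus 3 SD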); settings: HEK293 parental cells, thallium flux FluoZin2, ouabain; at 10 µM; baseline-ratio fluorescence slope, 10–20 s after thallium
[17] = target: Solute carrier family 12 member 5 (Homo sapiens) (UniProt Q9H2X9); experiment: modulation of KCC2 thallium flux in HEK cells – cell-based, ouabain, retest, confirmation (AID 1717;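 active = thallium flux slope beyond 3 SD from same-plate DMSO control mean in most replicates, usually higher, sometimes lower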;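 also: slope of initial-normalized fluorescence between seconds 10 and 20 after thallium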); settings: HEK293-KCC2, thallium flux FluoZin2 fluorescence, at 10 µM, bidirectional: low = inhibitor, high = activator
[18] = measured here: cell density z-score
[19] = measured here: nuclear c-Myc green intensity z-score
[20] = measured here: nuclear pErk red intensity z-score, stronger effect = higher value

Alpha-2C adrenergic receptor (Homo sapiens), sequence (P18825 whole entry, looked up): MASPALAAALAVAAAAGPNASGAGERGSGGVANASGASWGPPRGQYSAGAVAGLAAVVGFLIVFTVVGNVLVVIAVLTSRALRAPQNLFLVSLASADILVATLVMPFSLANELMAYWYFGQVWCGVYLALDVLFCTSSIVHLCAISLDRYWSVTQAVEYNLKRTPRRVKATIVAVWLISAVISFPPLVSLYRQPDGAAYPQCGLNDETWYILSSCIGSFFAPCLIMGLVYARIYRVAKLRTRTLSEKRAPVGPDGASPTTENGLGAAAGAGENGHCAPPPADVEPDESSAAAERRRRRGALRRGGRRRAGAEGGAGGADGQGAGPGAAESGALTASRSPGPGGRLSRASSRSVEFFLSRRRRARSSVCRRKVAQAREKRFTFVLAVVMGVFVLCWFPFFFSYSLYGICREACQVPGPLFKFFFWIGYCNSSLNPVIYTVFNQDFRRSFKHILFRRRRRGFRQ
Muscarinic acetylcholine receptor M4 (Homo sapiens), sequence (P08173 whole entry, looked up): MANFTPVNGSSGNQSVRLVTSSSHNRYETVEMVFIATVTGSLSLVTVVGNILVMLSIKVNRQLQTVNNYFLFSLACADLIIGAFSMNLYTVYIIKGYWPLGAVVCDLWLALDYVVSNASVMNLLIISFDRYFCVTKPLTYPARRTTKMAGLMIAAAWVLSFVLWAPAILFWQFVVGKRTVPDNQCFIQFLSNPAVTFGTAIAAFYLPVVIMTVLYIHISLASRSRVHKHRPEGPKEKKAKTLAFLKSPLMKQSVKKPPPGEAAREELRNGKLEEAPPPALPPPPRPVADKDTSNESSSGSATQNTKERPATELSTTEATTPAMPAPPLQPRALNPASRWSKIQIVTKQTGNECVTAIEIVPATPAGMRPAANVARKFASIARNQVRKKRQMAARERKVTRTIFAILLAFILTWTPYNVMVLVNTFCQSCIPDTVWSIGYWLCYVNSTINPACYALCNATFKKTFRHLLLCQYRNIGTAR
Dual specificity protein phosphatase 6 (Homo sapiens), sequence (Q16828 whole entry, looked up): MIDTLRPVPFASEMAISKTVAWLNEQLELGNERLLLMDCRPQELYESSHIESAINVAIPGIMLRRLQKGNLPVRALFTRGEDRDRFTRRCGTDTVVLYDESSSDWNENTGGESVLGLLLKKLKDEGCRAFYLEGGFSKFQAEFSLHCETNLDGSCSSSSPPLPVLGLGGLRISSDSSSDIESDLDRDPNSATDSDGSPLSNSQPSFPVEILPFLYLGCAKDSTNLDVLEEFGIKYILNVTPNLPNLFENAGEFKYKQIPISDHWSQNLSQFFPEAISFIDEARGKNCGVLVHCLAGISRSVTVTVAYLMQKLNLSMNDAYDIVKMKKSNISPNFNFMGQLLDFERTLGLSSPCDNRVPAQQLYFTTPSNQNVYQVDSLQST
Voltage-gated potassium channel subunit beta-2 (Rattus norvegicus), sequence (P62483 whole entry, looked up): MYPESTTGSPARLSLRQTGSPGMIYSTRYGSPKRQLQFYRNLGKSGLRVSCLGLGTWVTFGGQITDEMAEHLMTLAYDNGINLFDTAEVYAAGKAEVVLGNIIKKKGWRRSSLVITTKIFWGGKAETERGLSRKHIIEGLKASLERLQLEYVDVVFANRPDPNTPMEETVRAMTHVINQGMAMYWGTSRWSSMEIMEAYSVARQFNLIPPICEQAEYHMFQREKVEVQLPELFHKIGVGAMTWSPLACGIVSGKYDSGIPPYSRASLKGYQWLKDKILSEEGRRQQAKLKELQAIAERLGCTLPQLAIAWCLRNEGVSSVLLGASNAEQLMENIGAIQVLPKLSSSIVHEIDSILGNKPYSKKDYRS
Solute carrier family 12 member 5 (Homo sapiens), sequence (Q9H2X9 whole entry, looked up): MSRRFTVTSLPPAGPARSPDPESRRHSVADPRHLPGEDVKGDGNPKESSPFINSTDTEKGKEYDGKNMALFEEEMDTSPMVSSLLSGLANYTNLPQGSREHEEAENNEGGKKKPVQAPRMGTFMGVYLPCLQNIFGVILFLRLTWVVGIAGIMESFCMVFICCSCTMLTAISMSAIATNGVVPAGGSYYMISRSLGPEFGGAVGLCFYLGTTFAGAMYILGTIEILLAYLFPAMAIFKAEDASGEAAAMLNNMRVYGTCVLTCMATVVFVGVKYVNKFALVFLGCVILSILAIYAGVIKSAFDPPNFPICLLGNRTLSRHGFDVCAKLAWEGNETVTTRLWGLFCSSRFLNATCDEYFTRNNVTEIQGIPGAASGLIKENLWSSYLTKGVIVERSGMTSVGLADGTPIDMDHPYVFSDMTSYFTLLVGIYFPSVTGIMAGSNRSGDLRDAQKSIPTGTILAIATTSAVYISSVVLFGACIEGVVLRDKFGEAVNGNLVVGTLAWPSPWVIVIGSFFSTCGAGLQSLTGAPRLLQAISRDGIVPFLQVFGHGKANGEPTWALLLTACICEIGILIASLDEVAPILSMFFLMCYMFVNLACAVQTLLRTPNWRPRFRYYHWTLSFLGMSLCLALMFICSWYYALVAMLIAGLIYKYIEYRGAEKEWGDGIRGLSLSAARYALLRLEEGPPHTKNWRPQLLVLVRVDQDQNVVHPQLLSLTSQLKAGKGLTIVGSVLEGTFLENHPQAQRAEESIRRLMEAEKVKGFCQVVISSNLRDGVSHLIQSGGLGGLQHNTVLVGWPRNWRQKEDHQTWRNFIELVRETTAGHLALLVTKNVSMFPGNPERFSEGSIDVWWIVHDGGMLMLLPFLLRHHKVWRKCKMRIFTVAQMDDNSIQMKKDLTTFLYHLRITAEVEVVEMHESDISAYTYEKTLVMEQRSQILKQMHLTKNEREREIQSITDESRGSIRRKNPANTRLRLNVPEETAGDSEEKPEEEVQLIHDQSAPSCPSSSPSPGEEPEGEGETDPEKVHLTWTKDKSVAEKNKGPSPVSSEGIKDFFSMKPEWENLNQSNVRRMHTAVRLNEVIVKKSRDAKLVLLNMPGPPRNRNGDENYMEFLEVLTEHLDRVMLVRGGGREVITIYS

[N-]=[N+]=CC(=O)OC[C@H](N)C(=O)O
cell count [1]: 594 | inhibition [1]: -4% (inactive) | inhibition of aggregation [2]: -0.4% (inactive) | nuclei count [2]: 104% | inhibition [3]: -25.7% (inactive) | nuclei count [3]: 133% | z-score [4, 18]: -0.1 | z-score [4, 19]: -0.513 | z-score [4, 20]: -0.992 | inhibition [5]: 25.1% (inactive) | fluorescence slope [6]: -0.53 (inactive) | NADPH fluorescence slope [7]: 2.4e-05 (inactive) | slope [8]: 0.00503 (inactive) | outcome [9]: inactive | inhibition [10]: -8.35% (inactive) | inhibition [11]: 16.7% (inactive) | inhibition [12]: 21.9% (inactive)

CC1=C(C(=O)OC(C)C)[C@]2(C(=O)N(CC(N)=O)c3ccccc32)C(C#N)=C(N)O1
cell count [1]: 568 | inhibition [1]: -7.6% (inactive) | inhibition of aggregation [2]: -10.5% (inactive) | nuclei count [2]: 87.4% | inhibition [3]: -47.2% (inactive) | nuclei count [3]: 126% | z-score [4, 18]: 1.04 | z-score [4, 19]: -0.385 | z-score [4, 20]: -1.8 | inhibition [5]: -0.624% (inactive) | fluorescence slope [6]: -0.435 (inactive) | NADPH fluorescence slope [7]: -5.8e-05 (inactive) | slope [8]: 0.00458 (inactive) | fluorescence slope [13]: 0.00529 (inactive) | outcome [9]: inactive | inhibition [10]: 1.76% (inactive) | inhibition [11]: 15.6% (inactive) | inhibition [12]: 21.9% (inactive)

O=C1NC(=O)C(C/C=C/c2ccccc2)C(=O)N1
cell count [1]: 678 | inhibition [1]: -2.2% (inactive) | inhibition [3]: 29.3% (inactive) | nuclei count [3]: 154% | z-score [4, 18]: 0.051 | z-score [4, 19]: 0.145 | z-score [4, 20]: 0.14 | inhibition [5]: 16.5% (inactive) | fluorescence slope [6]: -0.473 (inactive) | NADPH fluorescence slope [7]: -4.7e-05 (inactive) | fluorescence slope [13]: 0.00573 (inactive) | outcome [9]: inactive | normalised thallium flux (F/F0 slope) [14]: 0.00969 (inactive) | normalized thallium flux [15]: 0.0324 (inactive) | thallium flux rate (normalised fluorescence) [16]: 0.0082 (inactive) | raw Tl+ flux slope (below DMSO = inhibition, above = activation) [17]: 0.0194 (inactive) | inhibition [10]: -5.46% (inactive)

Cc1ccc(-n2c(O)c(C=NCCN3CCOCC3)c(=O)[nH]c2=O)cc1
cell count [1]: 536 | inhibition [1]: -3.4% (inactive) | inhibition of aggregation [2]: -17.4% (inactive) | nuclei count [2]: 117% | inhibition [3]: -76.6% (inactive) | nuclei count [3]: 147% | z-score [4, 18]: -0.809 | z-score [4, 19]: -1.16 | z-score [4, 20]: 1.01 | inhibition [5]: 6.04% (inactive) | fluorescence slope [6]: -0.418 (inactive) | NADPH fluorescence slope [7]: -4.9e-05 (inactive) | slope [8]: 0.00555 (inactive) | outcome [9]: inactive | inhibition [10]: -5.09% (inactive) | inhibition [11]: 15.1% (inactive) | inhibition [12]: 25% (inactive)

O=C(CCCN1CCC2(CC1)C(=O)NCN2c1ccccc1)c1ccc(F)cc1
cell count [1]: 564 | inhibition [1]: 2.1% (inactive) | inhibition of aggregation [2]: -20.4% (inactive) | nuclei count [2]: 100% | inhibition [3]: 3.3% (inactive) | nuclei count [3]: 103% | z-score [4, 18]: -2.08 | z-score [4, 19]: 0.206 | z-score [4, 20]: 3.52 | inhibition [5]: 3.59% (inactive) | fluorescence slope [6]: -0.51 (inactive) | NADPH fluorescence slope [7]: -3.9e-05 (inactive) | slope [8]: 0.00481 (inactive) | outcome [9]: inactive | inhibition [10]: 4.76% (inactive) and 18.8% (inactive) | inhibition [11]: 29.9% (inactive) | inhibition [12]: 29.3% (inactive)

CC(C)N(CCC(C(N)=O)(c1ccccc1)c1ccccn1)C(C)C (stereo unspecified)
cell count [1]: 539 | inhibition [1]: -8.5% (inactive) | inhibition of aggregation [2]: -2.7% (inactive) | nuclei count [2]: 104% | inhibition [3]: -22.4% (inactive) | nuclei count [3]: 106% | z-score [4, 18]: -0.772 | z-score [4, 19]: 0.954 | z-score [4, 20]: 0.768 | inhibition [5]: 9.37% (inactive) | fluorescence slope [6]: -0.515 (inactive) | NADPH fluorescence slope [7]: -7.6e-05 (inactive) | slope [8]: 0.00456 (inactive) | outcome [9]: inactive | inhibition [10]: 1.35% (inactive) and 4.32% (inactive) and 26.6% (inactive) | inhibition [11]: 6.44% (inactive) | inhibition [12]: 34% (inactive)

C[N+]1(C)CCc2cc3c(cc2[C@H]1[C@@H]1OC(=O)c2c1ccc1c2OCO1)OCO3
cell count [1]: 633 | inhibition [1]: 1.1% (inactive) | inhibition of aggregation [2]: -10.4% (inactive) | nuclei count [2]: 110% | inhibition [3]: -58% (inactive) | nuclei count [3]: 109% | z-score [4, 18]: 0.571 | z-score [4, 19]: -0.122 | z-score [4, 20]: -0.447 | inhibition [5]: 19.2% (inactive) | fluorescence slope [6]: -0.486 (inactive) | NADPH fluorescence slope [7]: -3.8e-05 (inactive) | slope [8]: 0.00504 (inactive) | inhibition [10]: 6.58% (inactive) and 16.9% (inactive) | inhibition [11]: 12.6% (inactive) | inhibition [12]: 45.3% (inactive)

CN(C)[C@@H]1C(=O)C(C(N)=O)=C(O)[C@@]2(O)C(=O)C3=C(O)c4c(O)cccc4[C@@](C)(O)[C@H]3C[C@@H]12
cell count [1]: 668 | inhibition [1]: 5.4% (inactive) | inhibition of aggregation [2]: 72.1% (active) | nuclei count [2]: 99.1% | inhibition [3]: -85.3% (inactive) | nuclei count [3]: 113% | z-score [4, 18]: -0.618 | z-score [4, 19]: -0.0358 | z-score [4, 20]: -1.49 | inhibition [5]: 21.2% (inactive) | fluorescence slope [6]: -0.433 (inactive) | NADPH fluorescence slope [7]: -5.8e-05 (inactive) | slope [8]: 0.00553 (inactive) | outcome [9]: inactive | inhibition [10]: 22.3% (inactive) | inhibition [11]: 10.4% (inactive) | inhibition [12]: 33.9% (inactive)

COc1ccc(OC)c([C@@H](O)[C@H](C)NC(C)(C)C)c1
cell count [1]: 671 | inhibition [1]: -4.8% (inactive) | inhibition of aggregation [2]: -2.8% (inactive) | nuclei count [2]: 95.5% | inhibition [3]: -81.3% (inactive) | nuclei count [3]: 138% | z-score [4, 18]: 0.193 | z-score [4, 19]: 0.685 | z-score [4, 20]: 0.252 | inhibition [5]: 23.2% (inactive) | fluorescence slope [6]: -0.517 (inactive) | NADPH fluorescence slope [7]: -5.7e-05 (inactive) | slope [8]: 0.00439 (inactive) | outcome [9]: inactive | inhibition [10]: 17.4% (inactive) | inhibition [11]: 2.13% (inactive) | inhibition [12]: 33.4% (inactive)

Nc1ccc(C2(c3ccc(N)cc3)CN3CCC2CC3)cc1
cell count [1]: 688 | inhibition [1]: -0.7% (inactive) | inhibition of aggregation [2]: 1.5% (inactive) | nuclei count [2]: 104% | inhibition [3]: -49.8% (inactive) | nuclei count [3]: 138% | z-score [4, 18]: -0.8 | z-score [4, 19]: 0.409 | z-score [4, 20]: -0.625 | inhibition [5]: 1.12% (inactive) | fluorescence slope [6]: -0.502 (inactive) | NADPH fluorescence slope [7]: -3e-05 (inactive) | slope [8]: 0.00562 (inactive) | fluorescence slope [13]: 0.00533 (inactive) | outcome [9]: inactive | inhibition [10]: 8.44% (inactive) | inhibition [11]: 2.43% (inactive) | inhibition [12]: 13.5% (inactive)
